Data reported in PubChem BioAssay (Tox21).
Results filed as inconclusive are left out. Values without a mark were called inactive. The source made the active and inactive calls. Unless noted, calls follow the shape of the dose curve; as a rule, active = well fitted cell-killing curve with a large enough effect in the repeat runs (not every such curve was filed as active); inconclusive = weak or mixed curves, or effect the other way; inactive = no such curve, though single readings can be large or run the other way.

molecular target: Bile acid receptor (Homo sapiens) (UniProt Q96RI1); test: qHTS assay to identify small molecule agonists of the farnesoid-X-receptor (FXR) signaling pathway (AID 743220; active = well fitted activation curve with a large enough effect in the signal ratio in the repeat runs, not every such curve was filed as active; the % refers to the signal ratio); settings: HEK293T FXR-UAS-bla, beta-lactamase FRET ratio, 16 h; series mostly up to 62.6 µM; activation: at the top concentration
Procedure, shortened: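 FXR-UAS-bla HEK 293T cells carrying a UAS-driven beta-lactamase reporter were plated for 5 h at 37C/5% CO2, then exposed to DMSO-dissolved Tox21 10K compounds for 16 h at 37C. A LiveBLAzer B/G FRET substrate was loaded for 2 h at room temperature before fluorescence reading.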
% is scaled to controls: 0 for no effect and ±100 for the full control effect.

Bile acid receptor (Homo sapiens), sequence (Q96RI1 whole entry, looked up): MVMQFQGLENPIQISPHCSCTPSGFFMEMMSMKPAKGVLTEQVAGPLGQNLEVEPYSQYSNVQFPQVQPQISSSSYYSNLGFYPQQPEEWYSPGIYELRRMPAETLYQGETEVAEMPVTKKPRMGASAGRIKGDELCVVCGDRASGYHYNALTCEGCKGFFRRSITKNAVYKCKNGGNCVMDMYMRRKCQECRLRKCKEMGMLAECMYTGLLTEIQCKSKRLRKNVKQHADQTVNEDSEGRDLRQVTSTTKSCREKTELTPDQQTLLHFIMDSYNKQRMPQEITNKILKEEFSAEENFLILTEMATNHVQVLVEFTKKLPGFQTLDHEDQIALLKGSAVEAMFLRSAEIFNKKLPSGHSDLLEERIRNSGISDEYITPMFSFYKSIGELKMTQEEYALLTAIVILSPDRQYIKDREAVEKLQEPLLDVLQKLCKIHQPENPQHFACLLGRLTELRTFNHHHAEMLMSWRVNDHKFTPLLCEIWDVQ

Compound | activation
C=CC(=O)OCC(C)O (stereo unspecified) | 5.97% [at 81.1 µM]
C[C@H]1CNCCc2ccc(Cl)cc21 | 1.91%
COCC(C)N(C(=O)CCl)c1c(C)csc1C (stereo unspecified) | -0.484%
O=C(N[C@H](c1ccccc1)[C@@H]1CN2CCC1CC2)c1c(Cl)ccc(C(F)(F)F)c1Cl | -7.35% [at 81.1 µM]

system: not listed separately; test: qHTS assay to identify small molecule antagonists of the farnesoid-X-receptor (FXR) signaling pathway - cell viability counter screen (AID 743221); settings: FXR-bla HEK293T viability, CellTiter-Glo luminescence, 16 h; series mostly up to 62.6 µM; activity change, negative = cytotoxicity: at the top concentration; also: nearly all actives have a fitted effect of over 50% in size; also: potency is read from the fitted curve at half-maximal effect
Procedure, shortened: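 Here viability was scored by luminescence after CellTiter-Glo addition to wells already read for beta-lactamase. Prior treatment: compound plus CDCA (50 uM final), 16 h, 37 C, HEK 293T FXR-bla cells.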

Compound | activity change, negative = cytotoxicity | Potency
C=CC(=O)OCC(C)O (stereo unspecified) | 8.88% [at 81.1 µM] | 
C=COC(C)=O | 17.5% [at 81.1 µM] | 
CCO[C@H]1O[C@@H]2OC3(C)CC[C@H]4[C@H](C)CC[C@@H]([C@H]1C)[C@@]24OO3 | -7.97% | 
CC(C)(CCl)C(=O)Cl | 8.24% | 
CC(O)(CS(=O)(=O)c1ccc(F)cc1)C(=O)Nc1ccc(C#N)c(C(F)(F)F)c1 (stereo unspecified) | -8.66% | 
CCC(Cl)CCl (stereo unspecified) | 4.28% [at 81.1 µM] | 
BrCCCCBr | 5.61% | 
C/C(=C\c1ccccc1)[N+](=O)[O-] |  | 43.6 µM (active)
C/C=C/C=O | 3.14% | 
C[C@H]1CNCCc2ccc(Cl)cc21 | -20.8% | 
CC1(C)[C@H](C=C(Cl)Cl)[C@@H]1C(=O)O[C@@H](C#N)c1cccc(Oc2ccccc2)c1 | -12.6% | 
CCOP(=O)(OCC)SCCSCC | 5.36% | 
COCC(C)N(C(=O)CCl)c1c(C)csc1C (stereo unspecified) | -0.0931% | 
CCOC(=O)[C@]1(c2ccccc2)Oc2ccccc2[C@@H]1N | -18% | 
COc1cc(Cl)c(OC)cc1Cl | 1.14% | 
O=[Se]=O | 7.31% | 
Cc1c(F)c(F)c(COC(=O)C2C(/C=C(\Cl)C(F)(F)F)C2(C)C)c(F)c1F (stereo unspecified) | -10.5% | 
C=CCN1CC[C@]23c4c5ccc(O)c4O[C@H]2C(=O)CC[C@@]3(O)[C@H]1C5 | 2.38% | 
CO[C@@H]1[C@H](OC(=O)NC(=O)CCl)CC[C@]2(CO2)[C@H]1[C@@]1(C)O[C@@H]1CC=C(C)C | 9.83% [at 29.1 µM] | 
O=C1CN=C(c2ccccc2)c2cc(Cl)ccc2N1CC1CC1 | -0.0008% | 
C=CC[C@]1(O)CC[C@H]2[C@@H]3CCC4=CC(=O)CCC4=C3C=C[C@@]21C | 0.827% | 
C=C(C#N)CCC#N | 14% | 
ClCC(Br)CBr (stereo unspecified) | 0.858% | 
COC(C)(C)CCC[C@H](C)C/C=C/C(C)=C/C(=O)OC(C)C | -23.8% | 
CO/N=C(/C(=O)OC)c1ccccc1COc1ccccc1C | -1.5% | 
BrCC(Br)C1CCC(Br)C(Br)C1 (stereo unspecified) | 2.6% | 

molecular target: Vitamin D3 receptor (Homo sapiens) (UniProt P11473); test: qHTS assay to identify small molecule agonists of the vitamin D receptor (VDR) signaling pathway (AID 743222; calls by dose curve); settings: HEK293T VDR-UAS-bla, beta-lactamase FRET ratio, 16 h; series mostly up to 63.5 µM; activation: at the top concentration
Procedure, shortened: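 Beta-lactamase reporter readout (LiveBLAzer B/G FRET, 2 h RT) in VDR-bla cells after 16 h compound treatment at 37C, 5% CO2; cells pre-incubated 4 h before pin transfer of DMSO solutions.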

Vitamin D3 receptor (Homo sapiens), sequence (P11473 whole entry, looked up): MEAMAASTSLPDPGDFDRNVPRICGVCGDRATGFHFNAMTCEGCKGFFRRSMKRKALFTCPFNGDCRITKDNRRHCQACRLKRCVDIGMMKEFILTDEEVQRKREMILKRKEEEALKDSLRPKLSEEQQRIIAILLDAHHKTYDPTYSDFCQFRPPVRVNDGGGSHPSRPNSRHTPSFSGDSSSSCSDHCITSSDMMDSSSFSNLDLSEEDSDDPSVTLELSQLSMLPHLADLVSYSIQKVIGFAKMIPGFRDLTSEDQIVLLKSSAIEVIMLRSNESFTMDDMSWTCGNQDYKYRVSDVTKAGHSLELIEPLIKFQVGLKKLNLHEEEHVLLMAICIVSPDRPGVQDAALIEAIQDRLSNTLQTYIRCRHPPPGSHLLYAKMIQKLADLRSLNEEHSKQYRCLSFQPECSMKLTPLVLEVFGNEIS

Compound | activation
C=CC(=O)OCC(C)O (stereo unspecified) | 8.14% [at 81.1 µM]
C=COC(C)=O | 10% [at 81.1 µM]
CC1CC(CC2CCC(N)C(C)C2)CCC1N (stereo unspecified) | -8.85% [at 81.1 µM]
CCO[C@H]1O[C@@H]2OC3(C)CC[C@H]4[C@H](C)CC[C@@H]([C@H]1C)[C@@]24OO3 | 2.32%
CC(O)(CS(=O)(=O)c1ccc(F)cc1)C(=O)Nc1ccc(C#N)c(C(F)(F)F)c1 (stereo unspecified) | 0.0498%
CCC(Cl)CCl (stereo unspecified) | 2.37% [at 81.1 µM]
CCOC(=O)C(Cl)C(C)=O (stereo unspecified) | 2.64% [at 81.1 µM]
C/C=C/C=O | 0.274%
C[C@H]1CNCCc2ccc(Cl)cc21 | 2.27%
CC1(C)[C@H](C=C(Cl)Cl)[C@@H]1C(=O)O[C@@H](C#N)c1cccc(Oc2ccccc2)c1 | 13%
CCOP(=O)(OCC)SCCSCC | 4.77%
CCOC(=O)[C@]1(c2ccccc2)Oc2ccccc2[C@@H]1N | -22.9%
COc1cc(Cl)c(OC)cc1Cl | 2.86%
O=[Se]=O | 0.363%
Cc1c(F)c(F)c(COC(=O)C2C(/C=C(\Cl)C(F)(F)F)C2(C)C)c(F)c1F (stereo unspecified) | 2.85%
C=CCN1CC[C@]23c4c5ccc(O)c4O[C@H]2C(=O)CC[C@@]3(O)[C@H]1C5 | -3.39%
O=C(N[C@H](c1ccccc1)[C@@H]1CN2CCC1CC2)c1c(Cl)ccc(C(F)(F)F)c1Cl | -13.2% [at 81.1 µM]
O=C1CN=C(c2ccccc2)c2cc(Cl)ccc2N1CC1CC1 | -12.3%
C=C(C#N)CCC#N | 8.18%
ClCC(Br)CBr (stereo unspecified) | -1.16%
CO/N=C(/C(=O)OC)c1ccccc1COc1ccccc1C | -12.8%
